From PubChem BioAssay (NCATS)
Results filed as inconclusive are left out. The source made the active and inactive calls. Calls come from the whole dose curve; as a rule, active = well fitted inhibition curve with a large enough effect; inconclusive = small, poorly fitted or top-dose-only effect; inactive = flat fitted curve, though single readings scatter. Where a SMILES comes first, the peptide text is derived from it. [ ]: non-standard residue; d: D form. ξ: configuration not given here. ξPhe(βξ-Me) = CC(c1ccccc1)C(N)C(=O)O; GABA = NCCCC(=O)O
% is set by controls: 0 for no effect and ±100 for the full control effect; potency is the fitted concentration of half-maximal effect.

Assay: P-glycoprotein substrates identified in KB-8-5-11 adenocarcinoma cell line, qHTS therapeutic library screen (AID 1346987); note: nearly all actives have a fitted effect of over 65% in size
Settings: KB-8-5-11 (P-gp overexpressing) viability, CellTiter-Glo, 72 h; series mostly up to 44.5 µM; activity change, negative = cytotoxicity: at the top concentration
Summary of the method: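 Human cervical adenocarcinoma KB-8-5-11 cells, selected in colchicine to over-express P-gp and assayed without it, were exposed for 72 h to titrated compounds. An ATP-based luminescent viability signal gave AC50.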
For CCOc1ccc(-c2ccc(Cn3c(CC(C)(C)C(=O)O)c(SC(C)(C)C)c4cc(OCc5ccc(C)cn5)ccc43)cc2)cn1, the Potency was “inactive”.
For C=C(C(=O)O)C1CCC(C)C2CCC(=O)OC2(C)C1 (stereo not given), the “activity change, negative = cytotoxicity” value was 0.192% (inactive).
With C/C(=C\CO)CC/C=C(\C)C(=O)O[C@H]1[C@H](OC2OC=C(C(=O)O)C3CCC(C)(O)C23)O[C@H](CO)[C@@H](O)[C@@H]1O (stereo not given in full) the “outcome” value was “inactive [at 17.3 µM]”.
With CC1(C)CC[C@]2(C(=O)O)CC[C@]3(C)C(=CCC4[C@@]5(C)CCC(O[C@@H]6OC[C@H](O)[C@H](O)[C@H]6O[C@@H]6O[C@H](CO)[C@@H](O)[C@H](O)[C@H]6O)[C@@](C)(CO)C5CC[C@]43C)[C@@H]2C1 (stereo not given in full) the “outcome” value was “inactive [at 17.3 µM]”.
For C[C@H](CCC(=O)O)[C@H]1CC[C@H]2[C@@H]3[C@H](O)C[C@@H]4C[C@H](O)CC[C@]4(C)[C@H]3CC[C@]12C, the “activity change, negative = cytotoxicity” value was 1.78% [at 17.3 µM] (inactive).
For COc1ccc2c3c1O[C@H]1C[C@@H](O)C=C[C@@]31CCN(C)C2, the “activity change, negative = cytotoxicity” value was 0.471% (inactive).
With CCCCCCc1cccc(NC(=O)[C@H](N)CCP(=O)(O)O)c1 the outcome was “inactive [at 9.29 µM]”.
With CC(=O)OC[C@@]12[C@H](O)C[C@@H](C)[C@]3(C[C@@H](c4ccoc4)OC3=O)[C@H]1C[C@H](O)C[C@]21CO1 the “activity change, negative = cytotoxicity” value was 5.35% [at 17.3 µM] (inactive).
In the case of Cc1nc2c(-c3cnc(N)nc3)nc(N3CCOCC3)nc2n1C(C)C, the Potency is reported as 259 nM (active).
With Cc1c(-c2ccnn2C)cc(C(=O)NCc2ccc(S(C)(=O)=O)cn2)c(=O)n1-c1cccc(C(F)(F)F)c1 the Potency was “inactive”.
With C/C=C(\C)C(=O)O[C@@H]1CC2[C@@H](CC=C3C[C@@H](O[C@H]4C[C@H](OC)[C@H](O[C@H]5C[C@H](OC)[C@H](O[C@H]6C[C@H](OC)[C@H](O[C@H]7C[C@@H](OC)[C@H](O[C@@H]8O[C@H](CO)[C@@H](O)[C@H](O)[C@H]8O)[C@@H](C)O7)[C@@H](C)O6)[C@@H](C)O5)[C@@H](C)O4)CC[C@@]32C)[C@@]2(O)CC[C@H](C(C)=O)[C@@]12C (stereo not given in full) the activity change, negative = cytotoxicity was 3.56% [at 9.29 µM] (inactive).
In the case of O=C(/C=C/c1ccc(O)cc1)OC[C@]12O[C@H]1[C@@H](O)[C@@H]1C=CO[C@@H](O[C@@H]3O[C@H](CO)[C@@H](O)[C@H](O)[C@H]3O)[C@@H]12, the “outcome” value is reported as “inactive [at 17.3 µM]”.
For CC1=C(/C=C/C(C)=C/C=C/C(C)=C/CO)C(C)(C)CCC1, the “activity change, negative = cytotoxicity” value was -0.811% (inactive).
For COCC(=O)N1CCc2cc(-c3csc(NC(=O)c4cc(OC)cc(OC)c4)n3)ccc21, the “activity change, negative = cytotoxicity” value was 9.41% (inactive).
With CC(CCC1(O)OC2CC3C4CCC5CC(O[C@@H]6O[C@H](CO)[C@@H](O)[C@H](O)[C@H]6O[C@@H]6OC[C@@H](O)[C@H](O)[C@H]6O)C(O)CC5(C)C4CCC3(C)C2C1C)CO[C@@H]1O[C@H](CO)[C@@H](O)[C@H](O)[C@H]1O (stereo not given in full) the outcome was “inactive [at 9.29 µM]”.
In the case of CC(C)CC1NC(=O)C(C(C)c2ccccc2)NC(=O)C(C(C)C)NC(=O)C(C)NC(=O)CCCNC(=O)C(Cc2c[nH]c3ccccc23)NC(=O)C(C)NC1=O (stereo not drawn) (cyclo([GABA]AV[ξPhe(βξ-Me)]LAW); configuration not given here), the “outcome” value is reported as “inactive [at 17.3 µM]”.
With COc1cc(CCc2ccccc2)c(C(=O)O)c2c1CC(C(C)(C)O)O2 (stereo not given) the “activity change, negative = cytotoxicity” value was 5.26% (inactive).
For CC(C)(O)c1ccc2c(c1)C(O)CC1C(C)(C(=O)O)CCCC21C (stereo not given), the “activity change, negative = cytotoxicity” value was 4.29% (inactive).
In the case of C[C@@H]1CC[C@]2(C)C3(C)CC[C@@]2(OC3=O)[C@@]12C[C@H](c1ccoc1)OC2=O, the “activity change, negative = cytotoxicity” value is reported as 8.46% (inactive).
With CCNC(=O)[C@@H]1CCCN1C(=O)[C@H](CCCN=C(N)N)NC(=O)[C@H](CC(C)C)NC(=O)[C@@H](C)NC(=O)[C@H](Cc1ccc(O)cc1)NC(=O)[C@H](CO)NC(=O)[C@H](Cc1c[nH]c2ccccc12)NC(=O)[C@H](Cc1cnc[nH]1)NC(=O)[C@@H]1CCC(=O)N1 the “activity change, negative = cytotoxicity” value was 9.39% [at 17.3 µM] (inactive).
With C/C(=C/CCC(CO)C1CCC2(C)C3CCC4C(C)(C)C(OC5OC(CO)C(O)C(O)C5O)CC(O)C45CC35CCC12C)COC1OC(CO)C(O)C(O)C1O (stereo not given) the “outcome” value was “inactive [at 17.3 µM]”.
With O=C1NC(Cc2ccc(O)cc2)C(=O)N2CCCC12 (stereo not given) the “activity change, negative = cytotoxicity” value was 3.23% (inactive).
In the case of C/C=C/C1=CC2=CC(=O)C(C)(O)C(OC(=O)c3c(C)cc(O)cc3O)C2CO1 (stereo not given), the “activity change, negative = cytotoxicity” value is reported as 6.83% (inactive).
For CC(C)CC1(C(=O)OCc2ccc(O[C@@H]3O[C@H](CO)[C@@H](O)[C@H](O)[C@H]3O)cc2)CC(=O)OC(C(=O)O)CC(=O)OCC2OC(O1)C(OC(=O)/C=C/c1ccc(O)cc1)C(O)C2O (stereo not given in full), the outcome was “inactive [at 9.29 µM]”.
For COC(=O)[C@@]1(C)CC[C@]2(C(=O)O[C@@H]3O[C@H](CO)[C@@H](O)[C@H](O)[C@H]3O)CC[C@]3(C)C(=CCC4[C@@]5(C)CC[C@H](O[C@@H]6O[C@H](C(=O)O)[C@@H](O)[C@H](O)[C@H]6O)C(C)(C)C5CC[C@]43C)[C@@H]2C1 (stereo not given in full), the activity change, negative = cytotoxicity was -9.96% [at 9.29 µM] (inactive).
